Measured values published in PubChem BioAssay (EPA / NIEHS).
Several values for one entry are separate records, joined by “and”; a condition that tells them apart may be missing. Identical values can stand only once. Activity calls are given as the source filed them. The calls were made as follows: active = hit-call score of the fitted dose curve at least 0.9, where 1 is the maximum; inactive = score below 0.9.

read-out: Cytochrome P450 (CYP24A1_1), CYP24A1 (gene 1591); experiment: LTEA_HepaRG_CYP24A1_1: Life Technologies and Expression Analysis (LTEA) Assay for Cytochrome P450 (CYP24A1_1) using HepaRG (AID 2283671); settings: mRNA level, 48 h; actives raise or lower the signal
Procedure: LTEA_HepaRG is a cell based, multiplexed-readout assay that uses HepaRG, a human liver cell line, with measurements taken at 48 hours after chemical dosing on a 96-well plate.LTEA_HepaRG_CYP24A1_1 is one of 102 assay component(s) measured in the LTEA HepaRG cell culture assay. It is a marker of NR mediated metabolism.Data from the assay component LTEA_HepaRG_CYP24A1_1 was analyzed into 1 endpoint. This assay endpoint, LTEA_HepaRG_CYP24A1_1, was analyzed with bidirectional fitting relative to DMSO as the negative control and baseline of activity. Using a type of inducible reporter, measures of mRNA induction for gain or loss-of-signal activity can be used to understand regulation of transcription factor activity. To generalize the intended target to other relatable targets, this assay endpoint is annotated to the cyp intended target family, where the subfamily is xenobiotic metabolism.
A total of 1060 chemcials from the ToxCast library were tested in eight-point concentration-response experiments. Cell culture and cytotoxicity assays were conducted at Thermo Fisher Scientific's Custom Services facility (Madison, WI). A single lot of human HepaRG cells (Thermo Fisher Scientific, Frederick, MD) was used for the cell culture experiments. 96-well format collagen type I coated plates of human HepaRG cells were prepared using established methods. Briefly, cryopreserved HepaRG cells were thawed, plated at a density of approximately 100,000 cells/well in HepaRG Thaw, Plate, and General Purpose media (HPRG770, Thermo Fisher Scientific), and incubated for 48 hours. 0.5% DMSO was selected as vehicle control to balance the requisite need of DMSO in HepaRG cultures to maintain differentiation (for example, baseline metabolism, proportions of hepatocytes vs. cholangiocytes), while enabling further hepatic receptor pathway activation (for example, PXR and CAR) in response to chemical exposure. 48 hours after plating, the culture medium was replaced with HepaRG Serum-Free Incudtion Media. Cells were exposed to each test chemical in duplicate and maintained in CO2 incubators for another 48 hours. Chemical plates were thawed to room temperature and 200x concentrations of treatment groups were prepared. 8-point conentration-reponse curves were made with the highest exposure at 100 uM, followed by half-log dilutions, all in 0.5% DMSO. Each test plate contained variouse controls, induction positive controls (1mM phenobarbital), cytotoxicity positive controls ([…] aflatoxin B1), vehicle controls (0.5% DMSO), and total lysis controls (0.5% DMSO). Cell morphology images were taken using an Essen IncuCyte FLR automated microscope, with six 96-well plates imaged in about 24 minutes. Images were captured and exported and JPEG files. Spent culture media was transfered to black-well plates for the LDH assay, and remaining media was sorted at -80 C for later use. Cells were treated with RLT buffer and frozen until shipped for gene expression analysis. Total RNA was isolated from the cell suspension in 75 uL of Buffer RLT (Qiagen, Germantown, MD 20874) by Quintiles/Expression Analysis (Durham, NC) using a custom isolation procedure. Total RNA from each plate well was transferred to a preamplification plate. Fluidigm's 96.96 Dynamic ArrayTM (Fluidigm, Amsterdam, the Netherlands) technology was used for gene expression analyses by quantitative reverse transcription polymerase chain reaction (qRT-PCR, performed by Quintiles/Expression Analysis, Durham, NC)89. Standard TaqManTM Assays (Applied Biosystems/ThermoFisher Scientific, Foster City, CA) were used to assess the expression of 93 genes selected based on their selectivity and sensitivity to important hepatic receptors known to be modulated by environmental chemicals; importance in human hepatocyte functionality; and hepatotoxicity. […]

| Structure (SMILES) | outcome |
| --- | --- |
| CCC(C)N(C)C(=O)c1cc2ccccc2c(-c2ccccc2Cl)n1 (stereo not drawn) | inactive |
| CCCCCCCCCC[N+](C)(C)[O-] | inactive |
| CCCCCCC(CCCCCCCCCCC(=O)OCC(COC(C)=O)OC(C)=O)OC(C)=O (stereo not drawn) | inactive |
| CCCCC(CC)CO (stereo not drawn) | inactive |
| CN(C)CCCN1c2ccccc2Sc2ccc(Cl)cc21 | inactive |
| Cc1occc(=O)c1O | inactive |

test system: not listed separately; experiment: CCTE_Padilla_ZF_144hpf_TERATOSCORE: (Legacy) CCTE's 144 Hour Post-fertilization zebrafish Assay Teratoscore, Padilla Lab (AID 2283679); settings: not given;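 as to AC50: zebrafish embryos with chorions exposed by immersion from 6-8 hpf to 5 dpf with daily renewal; teratogenicity score from eye scoring of death hatching and malformations at 144 hpf; higher score means more developmental defects relative to DMSO baseline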
In short: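 Larvae scored by eye at 144 hpf for death, hatching and malformations after a day in clean Hanks'. Before that, daily-renewed exposure at 80 uM (0.4% DMSO, 26C) from roughly 6-8 hpf through 5 dpf, 4 embryos per chemical.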

| Structure (SMILES) | AC50 | outcome |
| --- | --- | --- |
| Cc1ccc(-c2cc(C(F)(F)F)nn2-c2ccc(S(N)(=O)=O)cc2)cc1 | 8.82 µM (active) | – |
| CCC(C)N(C)C(=O)c1cc2ccccc2c(-c2ccccc2Cl)n1 (stereo not drawn) | 16.3 µM (active) | – |
| CC(C)OC(=O)C(C)(C)Oc1ccc(C(=O)c2ccc(Cl)cc2)cc1 | 1.78 µM (active) | – |
| CCCCCCCCCC[N+](C)(C)[O-] | – | inactive |
| CC(COCC(C)OC(=O)c1ccccc1)OC(=O)c1ccccc1 (stereo not drawn) | 7.06 µM (active) and 4.45 µM (active) | – |
| CCCCCCC(CCCCCCCCCCC(=O)OCC(COC(C)=O)OC(C)=O)OC(C)=O (stereo not drawn) | 7.74 µM (active) | – |
| CCCCc1nc2cccnc2n1Cc1ccc(-c2ccccc2-c2nnn[nH]2)cc1 | – | inactive |
| O=C(O)CN(CC(=O)O)CC(=O)O | – | inactive |
| CC(=O)CC(c1ccccc1)c1c(O)c2ccccc2oc1=O (stereo not drawn) | 39.6 µM (active) | – |
| N[C@@H](Cc1c[nH]c2ccccc12)C(=O)O | – | inactive |
| CC(=O)O[C@]1(C(C)=O)CC[C@H]2[C@@H]3C=C(Cl)C4=CC(=O)[C@@H]5C[C@@H]5[C@]4(C)[C@H]3CC[C@@]21C | 15.2 µM (active) | – |
| O=C(O)c1cccnc1 | – | inactive |
| Oc1ccccc1O | 60.1 µM (active) | – |
| O=Cc1ccccc1C=O | 1.15 µM (active) | – |
| O=C(Oc1ccccc1)c1cccc(C(=O)Oc2ccccc2)c1 | 9.15 µM (active) | – |
| Cc1cc(Cc2ccc(N)c(C)c2)ccc1N | 88.5 µM (active) | – |
| CN(C)CCCN1c2ccccc2Sc2ccc(Cl)cc21 | 6.24 µM (active) | – |
| CC(C)(O)c1ccc(CNC(=O)c2cccnc2Oc2ccc(F)cc2)cc1 | – | inactive |
| CCc1nc(N)nc(N)c1-c1ccc(Cl)cc1 | 64.5 µM (active) | – |
| Cc1ccc(C(C)(C)C)c(O)c1 | 92.9 µM (active) | – |
| Oc1ccc(O)cc1 | 15.6 µM (active) | – |
| S=c1[nH]c2ccccc2s1 | 31.1 µM (active) | – |
| CCCC[C@H]1CN(CC2CCOCC2)C(=O)OC12CCN(C1(C)CCN(C(=O)c3c(C)ncnc3C)CC1)CC2 | – | inactive |
| CC(=O)[C@@]1(O)CC[C@H]2[C@@H]3CCC4=CC(=O)CC[C@]4(C)[C@H]3CC[C@@]21C | 36.1 µM (active) | – |
| CCN(CC)CCOc1ccc(C(=C(Cl)c2ccccc2)c2ccccc2)cc1 | 1.56 µM (active) | – |
| Cc1c(C)c2c(c(C)c1O)CCC(C)(COc1ccc(CC3SC(=O)NC3=O)cc1)O2 (stereo not drawn) | 1.67 µM (active) | – |
| CCc1cc(C2=C(C(=O)O)N(c3ccccc3C(F)(F)F)S(=O)(=O)c3ccccc32)cc2c1OCO2 | – | inactive |
